Of roughly 8,800 targets only a part is listed; those with a hit were picked by preference. About 0.5% of all pairs of compound and target were hits. Values without a mark were called inactive.
Legend:
Experiment in all cases: log2 fold change, soluble protein after heating vs DMSO (PISA); higher = thermal stabilisation; K562 lysate, 10 uM; active = over 0.2 and 3.5 SD of the protein, either way, in both replicates (recomputed)
[1] = compound: CN1CC[C@H](c2c(O)cc(O)c3c(=O)cc(-c4ccccc4Cl)oc23)[C@H](O)C1 [alvocidib]
How it was run: (§1)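 The values are log-two fold changes in thermal stability compared with solvent controls and come from duplicates. They were obtained by TMTpro 16plex LC-MS/MS, with channel sums equalised, on the supernatant after 21,000xg for 90 min. That supernatant came from crude K562 extract at 1 mg/mL protein treated with 10 μM compound for 30 min, heated for 3 min across 48°C-58°C, pooled and brought to 0.5% NP-40 at 4°C.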

[2] = compound: CN1CCc2c(c3ccccc3n2Cc2ccc(C(=O)NO)cc2)C1 [Tubastatin A]
How it was run: as §1

[3] = compound: CNC(=O)C1=CC=CC=C1NC2=NC(=NC=C2Cl)NC3=C(C=C(C=C3)N4CCOCC4)OC
How it was run: as §1

[4] = compound: CNC(=O)c1ccc(Nc2ncc(C(F)(F)F)c(NCc3nccnc3N(C)S(C)(=O)=O)n2)cc1 [defactinib]
How it was run: as §1

[5] = compound: CNc1nc(-c2ccc3c(N)n[nH]c3c2)cc(N2C[C@@H](C(=O)NC3CCCCC3)CC[C@H]2C)n1
How it was run: as §1

[6] = compound: COC(=O)N[C@@H](C)CNc1nccc(-c2cn(C(C)C)nc2-c2cc(Cl)cc(NS(C)(=O)=O)c2F)n1 [encorafenib]
How it was run: as §1

[7] = compound: COC(=O)[C@H](CCSC)NC(=O)C1=C(C=C(C=C1)NC[C@H](CS)N)C2=CC=CC=C2
How it was run: as §1

[8] = compound: COc1cc(Nc2ncc3c(n2)-c2ccc(Cl)cc2C(c2c(F)cccc2OC)=NC3)ccc1C(=O)O [alisertib]
How it was run: as §1

[9] = compound: COc1cc2nc(-c3cc(F)ccc3O)nc(N[C@@H]3CNC[C@H]3C(C)(C)O)c2cc1OC
How it was run: as §1

[10] = compound: COc1cc2ncnc(Nc3ccc(F)c(Cl)c3)c2cc1OCCCN1CCOCC1 [gefitinib]
How it was run: as §1

[11] = compound: CS(=O)(=O)CCNCc1ccc(-c2ccc3ncnc(Nc4ccc(OCc5cccc(F)c5)c(Cl)c4)c3c2)o1 [lapatinib]
How it was run: as §1

[12] = compound: CS(=O)(=O)N1CCN(Cc2cc3nc(-c4cccc5[nH]ncc45)nc(N4CCOCC4)c3s2)CC1 [pictilisib]
How it was run: as §1

[13] = compound: C[C@@H](Oc1cc(-c2cnn(C3CCNCC3)c2)cnc1N)c1c(Cl)ccc(F)c1Cl [crizotinib]
How it was run: as §1

[14] = compound: C[C@H](C1=CC=C(C=C1)C(=O)NC2=C3C=CNC3=NC=C2)N
How it was run: as §1

[15] = compound: C[C@H](Nc1ncnc2nc[nH]c12)c1cc2cccc(Cl)c2c(=O)n1-c1ccccc1 [duvelisib]
How it was run: as §1

[16] = compound: Cc1cc(Nc2cc(CN3CCOCC3)c3nc(C)c(Cc4ccc(Cl)cc4F)n3n2)n[nH]1 [gandotinib]
How it was run: as §1

[17] = compound: Cc1cc(Nc2cc(N3CCN(C)CC3)nc(Sc3ccc(NC(=O)C4CC4)cc3)n2)n[nH]1 [tozasertib]
How it was run: as §1

[18] = compound: Cc1ccc(-n2nc(C(C)(C)C)cc2NC(=O)Nc2ccc(OCCN3CCOCC3)c3ccccc23)cc1 [doramapimod]
How it was run: as §1

[19] = compound: Cc1ccc(NC(=O)c2ccc(CN3CC[C@H](N(C)C)C3)c(C(F)(F)F)c2)cc1Nc1nccc(-c2cncnc2)n1 [bafetinib]
How it was run: as §1

[20] = compound: Cc1cccc(CC(=O)N2CCc3c2ccc(-c2cn(C)c4ncnc(N)c24)c3F)n1
How it was run: as §1

UniProt P02792, sequence (P02792 whole entry, looked up): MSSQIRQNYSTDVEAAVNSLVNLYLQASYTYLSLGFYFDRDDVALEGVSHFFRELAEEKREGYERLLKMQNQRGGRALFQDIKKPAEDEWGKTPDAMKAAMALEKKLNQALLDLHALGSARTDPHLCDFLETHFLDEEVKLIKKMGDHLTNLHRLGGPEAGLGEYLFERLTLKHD
UniProt Q96F86, sequence (Q96F86 whole entry, looked up): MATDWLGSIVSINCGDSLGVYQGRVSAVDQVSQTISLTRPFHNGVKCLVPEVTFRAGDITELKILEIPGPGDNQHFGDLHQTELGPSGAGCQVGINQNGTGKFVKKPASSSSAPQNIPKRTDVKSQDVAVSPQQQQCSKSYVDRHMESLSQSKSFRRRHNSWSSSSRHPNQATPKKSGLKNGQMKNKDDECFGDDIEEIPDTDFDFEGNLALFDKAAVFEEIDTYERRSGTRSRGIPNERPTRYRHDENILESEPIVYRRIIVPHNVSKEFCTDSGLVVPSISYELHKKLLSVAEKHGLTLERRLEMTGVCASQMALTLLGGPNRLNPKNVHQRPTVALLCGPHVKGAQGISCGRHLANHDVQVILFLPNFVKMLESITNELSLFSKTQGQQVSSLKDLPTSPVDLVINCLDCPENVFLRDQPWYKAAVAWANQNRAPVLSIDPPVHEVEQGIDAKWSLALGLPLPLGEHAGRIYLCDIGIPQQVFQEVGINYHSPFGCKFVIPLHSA
UniProt Q10471, sequence (Q10471 whole entry, looked up): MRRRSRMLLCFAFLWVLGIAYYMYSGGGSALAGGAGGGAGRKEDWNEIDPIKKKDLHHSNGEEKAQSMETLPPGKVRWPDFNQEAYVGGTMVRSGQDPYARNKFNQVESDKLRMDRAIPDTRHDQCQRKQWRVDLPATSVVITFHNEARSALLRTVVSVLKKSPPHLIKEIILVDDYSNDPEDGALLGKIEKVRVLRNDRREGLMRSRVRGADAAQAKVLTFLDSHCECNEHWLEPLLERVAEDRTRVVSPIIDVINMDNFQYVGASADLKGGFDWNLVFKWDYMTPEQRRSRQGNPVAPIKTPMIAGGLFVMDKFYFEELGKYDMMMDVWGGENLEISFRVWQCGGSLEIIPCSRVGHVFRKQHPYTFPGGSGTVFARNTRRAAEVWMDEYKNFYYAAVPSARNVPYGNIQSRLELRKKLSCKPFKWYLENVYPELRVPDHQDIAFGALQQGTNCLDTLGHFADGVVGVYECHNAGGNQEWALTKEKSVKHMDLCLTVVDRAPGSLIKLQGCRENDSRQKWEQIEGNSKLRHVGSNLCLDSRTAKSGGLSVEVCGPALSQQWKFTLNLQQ
UniProt P57678, sequence (P57678 whole entry, looked up): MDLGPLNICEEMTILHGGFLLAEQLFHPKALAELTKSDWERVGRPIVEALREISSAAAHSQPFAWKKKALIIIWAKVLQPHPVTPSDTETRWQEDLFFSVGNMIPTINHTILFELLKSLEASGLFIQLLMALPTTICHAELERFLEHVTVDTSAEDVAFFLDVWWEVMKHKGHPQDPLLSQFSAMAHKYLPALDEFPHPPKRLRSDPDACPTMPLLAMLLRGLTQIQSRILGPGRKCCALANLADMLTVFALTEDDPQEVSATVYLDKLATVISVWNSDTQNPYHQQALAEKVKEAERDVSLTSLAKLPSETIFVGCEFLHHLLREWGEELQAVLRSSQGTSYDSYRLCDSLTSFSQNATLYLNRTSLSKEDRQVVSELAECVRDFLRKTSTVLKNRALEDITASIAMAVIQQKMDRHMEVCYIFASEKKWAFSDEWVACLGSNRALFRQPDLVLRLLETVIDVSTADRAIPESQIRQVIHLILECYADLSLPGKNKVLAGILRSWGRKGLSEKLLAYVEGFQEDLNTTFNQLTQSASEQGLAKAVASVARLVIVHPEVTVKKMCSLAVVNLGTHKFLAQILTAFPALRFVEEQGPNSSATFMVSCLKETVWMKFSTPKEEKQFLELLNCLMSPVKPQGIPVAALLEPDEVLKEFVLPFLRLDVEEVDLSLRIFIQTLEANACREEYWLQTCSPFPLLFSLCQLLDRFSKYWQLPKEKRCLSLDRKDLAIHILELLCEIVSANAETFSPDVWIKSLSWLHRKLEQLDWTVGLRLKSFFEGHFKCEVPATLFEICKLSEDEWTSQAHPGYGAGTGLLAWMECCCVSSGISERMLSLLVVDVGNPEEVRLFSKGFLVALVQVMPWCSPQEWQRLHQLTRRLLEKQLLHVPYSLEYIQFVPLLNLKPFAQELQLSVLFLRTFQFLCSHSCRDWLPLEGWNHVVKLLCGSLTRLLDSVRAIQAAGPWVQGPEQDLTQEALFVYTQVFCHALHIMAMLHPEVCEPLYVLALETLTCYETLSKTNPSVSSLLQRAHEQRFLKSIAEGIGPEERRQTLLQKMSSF
UniProt Q9UJY4, sequence (Q9UJY4 whole entry, looked up): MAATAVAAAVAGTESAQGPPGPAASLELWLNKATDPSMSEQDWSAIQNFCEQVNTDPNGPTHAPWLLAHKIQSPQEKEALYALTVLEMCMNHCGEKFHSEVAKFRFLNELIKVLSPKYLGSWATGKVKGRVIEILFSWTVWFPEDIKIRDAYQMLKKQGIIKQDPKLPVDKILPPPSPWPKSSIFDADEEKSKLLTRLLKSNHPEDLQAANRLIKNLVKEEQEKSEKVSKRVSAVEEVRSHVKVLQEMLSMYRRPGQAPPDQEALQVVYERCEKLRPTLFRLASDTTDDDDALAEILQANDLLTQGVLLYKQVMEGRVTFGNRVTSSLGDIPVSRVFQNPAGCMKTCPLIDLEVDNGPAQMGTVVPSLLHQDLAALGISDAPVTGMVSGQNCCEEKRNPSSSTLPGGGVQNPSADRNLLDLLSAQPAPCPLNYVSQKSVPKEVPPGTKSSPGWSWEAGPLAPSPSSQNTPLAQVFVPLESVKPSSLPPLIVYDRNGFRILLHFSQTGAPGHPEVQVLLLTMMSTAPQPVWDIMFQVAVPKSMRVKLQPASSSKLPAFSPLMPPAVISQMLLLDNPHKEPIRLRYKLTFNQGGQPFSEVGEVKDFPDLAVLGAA
UniProt Q96RT1, sequence (Q96RT1 whole entry, looked up): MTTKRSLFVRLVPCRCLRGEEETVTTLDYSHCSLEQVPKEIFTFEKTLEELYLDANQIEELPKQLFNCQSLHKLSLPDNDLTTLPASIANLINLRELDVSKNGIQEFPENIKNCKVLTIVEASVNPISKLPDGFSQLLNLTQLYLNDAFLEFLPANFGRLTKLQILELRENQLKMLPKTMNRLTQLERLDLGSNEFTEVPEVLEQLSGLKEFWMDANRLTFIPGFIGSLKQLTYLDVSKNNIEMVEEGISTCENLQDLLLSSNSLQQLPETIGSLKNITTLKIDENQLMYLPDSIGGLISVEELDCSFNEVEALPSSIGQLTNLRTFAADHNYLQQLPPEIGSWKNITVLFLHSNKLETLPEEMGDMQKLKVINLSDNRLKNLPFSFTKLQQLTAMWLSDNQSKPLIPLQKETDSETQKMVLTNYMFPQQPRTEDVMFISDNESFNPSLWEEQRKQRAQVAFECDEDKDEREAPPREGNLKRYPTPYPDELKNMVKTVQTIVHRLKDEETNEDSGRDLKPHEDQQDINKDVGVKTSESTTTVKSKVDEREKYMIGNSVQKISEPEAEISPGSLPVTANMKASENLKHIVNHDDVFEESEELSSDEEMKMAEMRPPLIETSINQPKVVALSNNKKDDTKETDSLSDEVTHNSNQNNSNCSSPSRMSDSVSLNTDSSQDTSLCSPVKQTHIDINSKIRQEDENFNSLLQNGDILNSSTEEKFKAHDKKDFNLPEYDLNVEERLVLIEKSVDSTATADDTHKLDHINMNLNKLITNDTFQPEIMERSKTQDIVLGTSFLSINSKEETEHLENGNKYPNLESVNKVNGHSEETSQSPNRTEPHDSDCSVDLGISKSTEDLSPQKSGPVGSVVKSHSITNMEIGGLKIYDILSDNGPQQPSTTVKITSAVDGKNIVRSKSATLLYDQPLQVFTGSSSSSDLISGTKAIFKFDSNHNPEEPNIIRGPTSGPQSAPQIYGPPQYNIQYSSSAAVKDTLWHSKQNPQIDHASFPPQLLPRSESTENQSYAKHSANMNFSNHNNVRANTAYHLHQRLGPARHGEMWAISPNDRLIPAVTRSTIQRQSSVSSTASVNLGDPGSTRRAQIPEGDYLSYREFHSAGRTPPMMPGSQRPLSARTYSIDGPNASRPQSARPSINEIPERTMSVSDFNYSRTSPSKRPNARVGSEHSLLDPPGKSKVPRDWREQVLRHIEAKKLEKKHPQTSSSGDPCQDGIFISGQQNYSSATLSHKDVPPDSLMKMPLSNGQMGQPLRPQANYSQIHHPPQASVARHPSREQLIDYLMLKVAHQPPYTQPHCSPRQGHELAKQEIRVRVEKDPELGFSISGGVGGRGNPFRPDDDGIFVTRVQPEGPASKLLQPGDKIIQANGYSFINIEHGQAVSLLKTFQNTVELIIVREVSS
UniProt O95208, sequence (O95208 whole entry, looked up): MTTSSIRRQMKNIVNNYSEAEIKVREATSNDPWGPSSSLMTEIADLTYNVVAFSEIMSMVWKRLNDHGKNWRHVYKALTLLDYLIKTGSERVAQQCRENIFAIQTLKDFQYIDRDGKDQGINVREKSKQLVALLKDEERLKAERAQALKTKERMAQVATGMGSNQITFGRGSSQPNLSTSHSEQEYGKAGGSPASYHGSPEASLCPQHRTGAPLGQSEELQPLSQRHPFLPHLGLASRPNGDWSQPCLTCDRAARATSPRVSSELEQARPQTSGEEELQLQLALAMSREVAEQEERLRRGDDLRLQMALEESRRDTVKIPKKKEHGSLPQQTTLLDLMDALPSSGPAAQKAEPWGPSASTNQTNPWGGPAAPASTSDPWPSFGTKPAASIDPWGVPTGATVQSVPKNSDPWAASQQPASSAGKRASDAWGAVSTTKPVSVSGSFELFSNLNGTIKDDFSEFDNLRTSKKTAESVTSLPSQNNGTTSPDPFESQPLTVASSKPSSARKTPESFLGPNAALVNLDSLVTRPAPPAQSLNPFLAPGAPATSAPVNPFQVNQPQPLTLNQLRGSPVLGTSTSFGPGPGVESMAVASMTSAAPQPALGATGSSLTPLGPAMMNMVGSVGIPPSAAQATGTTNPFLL

| Target | log2 fold change [1] | log2 fold change [2] | log2 fold change [3] | log2 fold change [4] | log2 fold change [5] | log2 fold change [6] | log2 fold change [7] | log2 fold change [8] | log2 fold change [9] | log2 fold change [10] | log2 fold change [11] | log2 fold change [12] | log2 fold change [13] | log2 fold change [14] | log2 fold change [15] | log2 fold change [16] | log2 fold change [17] | log2 fold change [18] | log2 fold change [19] | log2 fold change [20] |
| --- | --- | --- | --- | --- | --- | --- | --- | --- | --- | --- | --- | --- | --- | --- | --- | --- | --- | --- | --- | --- |
| FBXO30 (UniProt Q8TB52) | 0.066 | -0.106 | 0.03 | 0.042 | -0.091 | 0.036 | 0.1 | -0.014 | -0.006 | 0.029 | -0.015 | -0.03 | -0.013 | 0.187 | 0.024 | -0.072 | -0.021 | 0.045 | 0.032 | -0.117 |
| EDC3 (UniProt Q96F86) | -0.045 | -0.1 | 0.003 | 0.009 | 0.038 | 0.019 | -0.071 | 0.025 | -0.02 | -0.042 | -0.007 | -0.034 | -0.012 | -0.021 | 0.014 | 0.032 | -0.007 | 0.024 | -0.008 | -0.003 |
| EP300 (UniProt Q09472) | -0.098 | 0.035 | -0.026 | 0.066 | 0.006 | 0.031 | 0.105 | -0.121 | -0.056 | -0.054 | 0.062 | -0.078 | 0.047 | -0.101 | -0.037 | -0.047 | 0.065 | -0.016 | 0.044 | 0.089 |
| EIF2B3 (UniProt Q9NR50) | 0.071 | -0.103 | -0.009 | 0.008 | -0.012 | -0.007 | 0.057 | -0.016 | -0.007 | -0.041 | -0.007 | -0.021 | -0.061 | 0.234 (active) | 0.016 | -0.115 | -0.035 | 0.012 | -0.024 | -0.047 |
| GEMIN4 (UniProt P57678) | 0.017 | -0.196 | 0.078 | -0.014 | -0.072 | 0.022 | 0.013 | -0.006 | -0.005 | 0.016 | -0.031 | -0.012 | -0.065 | -0.013 | 0.004 | -0.188 | -0.009 | 0.032 | -0.038 | 0.039 |
| GGT7 (UniProt Q9UJ14) | -0.013 | 0.076 | 0.008 | 0.066 | 0.079 | 0.078 | -0.065 | -0.015 | 0.044 | 0.055 | -0.024 | -0.007 | 0.01 | 0.068 | 0.011 | 0.033 | -0.03 | -0.054 | -0.09 | 0.042 |
| ERBIN isoform 8 (UniProt Q96RT1) | -0.01 | 0.031 | 0.025 | -0.031 | -0.028 | 0.013 | -0.029 | -0.028 | -0.001 | 0.03 | -0.011 | 0.012 | -0.026 | -0.056 | 0.005 | 0.012 | -0.013 | 0.02 | -0.002 | 0.029 |
| FAM120B (UniProt Q96EK7) | -0.005 | -0.063 | 0.016 | 0.073 | -0.02 | 0.029 | 0.034 | -0.007 | -0.001 | 0.021 | 0.041 | -0.012 | -0.021 | -0.018 | -0.021 | -0.051 | -0.064 | 0.021 | -0.045 | 0.045 |
| EPN2 (UniProt O95208) | -0.079 | -0.008 | 0.001 | 0.005 | 0.009 | 0.016 | -0.051 | 0.002 | 0.03 | -0.014 | -0.007 | -0.037 | -0.009 | -0.407 (active) | 0.055 | 0.165 | -0.036 | 0.065 | -0.027 | 0.093 |
| FMNL1 isoform 3 (UniProt O95466) | 0.011 | -0.053 | 0.015 | 0.021 | 0.015 | 0.093 | 0.018 | 0.029 | 0.044 | -0.061 | 0.058 | 0.005 | -0.013 | 0.044 | 0 | -0.056 | -0.051 | 0.048 | -0.055 | 0.042 |
| FTL (UniProt P02792) | 0.013 | 0.187 | -0.04 | 0.15 | -0.097 | 0.145 | -0.076 | 0.067 | 0.007 | -0.024 | -0.072 | -0.027 | -0.066 | -0.022 | -0.001 | 0.068 | 0.008 | -0.024 | -0.052 | -0.018 |
| EEFSEC (UniProt P57772) | -0.008 | -0.157 | 0.019 | 0.036 | -0.017 | 0.018 | 0.098 | 0.019 | 0 | -0.012 | -0.019 | 0.008 | -0.042 | -0.043 | 0.031 | -0.023 | 0.024 | 0.022 | -0.079 | 0.041 |
| GGA2 (UniProt Q9UJY4) | 0.002 | -0.085 | 0.003 | -0.029 | -0.018 | 0.002 | 0.01 | 0.038 | 0.023 | -0.025 | -0.024 | -0.037 | -0.029 | 0.023 | -0.002 | -0.131 | 0.007 | -0.024 | -0.046 | -0.004 |
| EPB41 (UniProt P11171) | 0.044 | -0.02 | 0.011 | 0.015 | -0.067 | 0.01 | -0.001 | 0.02 | -0.036 | 0.007 | -0.009 | -0.015 | -0.007 | 0.04 | -0.016 | -0.105 | 0.035 | 0.01 | -0.013 | -0.088 |
| GALNT2 (UniProt Q10471) | -0.069 | 0.073 | -0.004 | 0.008 | -0.057 | 0.048 | -0.047 | 0.028 | -0.021 | -0.021 | -0.016 | -0.039 | 0.009 | -0.074 | -0.044 | 0.272 (active) | 0.047 | -0.014 | -0.002 | 0.18 |
| ENO1 isoform 2 (UniProt P06733) | -0.174 | 0.085 | -0.13 | -0.001 | 0.009 | 0.033 | -0.033 | 0.022 | -0.004 | -0.015 | 0.005 | -0.012 | -0.019 | -0.285 (active) | 0.049 | 0.153 | 0.026 | -0.019 | 0.07 | 0.222 |
